Here are results for 22 compounds from PubChem BioAssay (NCATS).

Several values for one entry are separate records, joined by “and”; a condition that tells them apart may be missing. Identical values can stand only once. Inconclusive results are not listed. Activity calls are given as the source filed them. Unless noted, calls follow the shape of the dose curve; as a rule, active = well fitted curve in the direction sought with a large enough effect; inconclusive = small, poorly fitted or top-dose-only effect, or another doubt; inactive = no such curve, though single readings can be large; an effect the other way counts as inactive or inconclusive.

The nature of test [1]: qHTS Assay for Identifying Gametocytocidal Compounds (AID 743244).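 Also: % is scaled to controls: 0 for no effect and ±100 for the full control effect; actives lower the fluorescent signal which means gametocytes are killed.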 The note with it: P. falciparum 3D7 stage III-V gametocytes, alamarBlue, 72 h; max response: stronger effect = lower value. A digest of the protocol: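 3D7 gametocytes, stages III–V, 20,000/well; cpd 72 h, 37 °C/5% CO2; + alamarBlue 24 h; fluor. Ex 525/Em 598.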
A general note: Quantitative high-throughput screening tests each substance at several concentrations.

Test [2] in a line: qHTS assay to identify small molecule inhibitors of chordoma cells - UCH-1 (AID 1259355). Also: % is scaled to controls: 0 for no effect and ±100 for the full control effect; nearly all actives have a fitted effect of over 55% in size. The essentials: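 A 48hr growth-inhibition format: each drug tested at 15 concentrations together with added auranofin, camptothecin, doxorubicin, rubitecan and topotecan, with cell viability quantified as CellTiter-Glo luminescence.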
The nature of test [3]: qHTS assay to identify small molecule inhibitors of chordoma cells - UCH-2 (AID 1259356). Also: % is scaled to controls: 0 for no effect and ±100 for the full control effect.
A short description of test [4]: qHTS profiling for inhibitors of Plasmodium falciparum (3D7) proliferation (AID 743322).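 Also: infected erythrocytes exposed to compound for 72 h before lysis; 100% = DMSO vehicle wells and 0% = 0.29 µM artemisinin.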 Particulars: P. falciparum 3D7 proliferation; at 28.7 µM (top of the series) unless noted. An excerpt:
Plasmodium falciparum is a virulent malarial parasite that kills 1-2 million people worldwide each year. Transmitted by mosquitoes, the sporozoite form of the parasite enters the blood stream to infect hepatocytes, where they become merozoites that infect red blood cells (erythrocytes). Within erythrocytes, merozoites begin a […] cycle of growth and division, after which the parasite is released to infect new red blood cells. Gametocytes, which form within erythrocytes as well, circulate in the bloodstream and are ingested by the mosquito, thereby completing the life cycle. To profile malarial isolates for differential chemical responses and to identify inhibitors of malarial growth, an assay that measures P. falciparum growth and replication within erythrocytes was employed. This assay uses a DNA binding fluorescent dye (SYBR Green) to detect parasite DNA following cell lysis. Because mature erythrocytes lack DNA, only Plasmodium-derived DNA is detected.
The SYBR Green viability assay was adapted from a method described previously (Plouffe et al., 2008). For screening 3 ul culture medium was dispensed into 1536 well black clear bottom plates (Aurora Biotechnologies) using a Multidrop Combi (Thermo Fisher Scientific Inc.), 23 nL compounds in DMSO were added by a pin tool (Kalypsys), and 5 ul of erythrocytes infected with P. falciparum (0.3% parasitemia, 2.5% hematocrit final concentration) were added. The plates were incubated at 37 C in a humidified incubator in 5% CO2 for 72 h, and 2 ul lysis buffer (20 mM Tris HCl, 10 mM EDTA, 0.16% saponin, 1.6% triton X, 10X SYBR Green I supplied as 10,000X […] by Invitrogen) was added to each well. The plates were mixed for 25 sec with gentle shaking and incubated overnight at room temperature in the dark. The following morning, fluorescence intensity at 485(14) nm excitation and 535(25) nm emission wavelengths was measured on an EnVision (Perkin Elmer) plate reader. Plate reads were normalized relative to the control inhibitor (0.29 uM artemisinin) and vehicle (DMSO) wells present on each plate and then corrected by an algorithm using vehicle-only control plates at the beginning and end of the compound plate stack.

A short description of test [5]: qHTS profiling for inhibitors of Plasmodium falciparum (DD2) proliferation (AID 743323; call rule not given here). The note with it: lower = more inhibition; at 28.7 µM (top of the series) unless noted. The essentials: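 P. falciparum Dd2-infected erythrocytes (0.3% parasitemia, 2.5% hematocrit) exposed 72 h at 37 C, 5% CO2. Lysis with SYBR Green, overnight at room temperature, fluorescence 485/535 nm; normalized to 0.29 uM artemisinin and DMSO.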

Test [6] can be described thus: qHTS profiling for inhibitors of Plasmodium falciparum (HB3) proliferation (AID 743324).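 Also: 100% = DMSO vehicle wells and 0% = artemisinin-treated control wells.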 The note with it: Plasmodium falciparum HB3 blood-stage proliferation; at 28.7 µM (top of the series) unless noted. The essentials: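 SYBR Green fluorescence (485 ex/535 em) of lysed cultures, incubated overnight at room temperature in the dark, quantifies parasite DNA. Infected erythrocytes at 0.3% parasitemia and 2.5% hematocrit were exposed 72 h; values normalized to DMSO and 0.29 uM artemisinin controls.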

Consider `CCCOc1cc(N)ccc1C(=O)OCCN(CC)CC`, for which the max response in test [1] is -20.2% (inactive). For the same compound, the Potency entry in test [2] and in test [3] was “inactive” throughout.
For `CC(C)c1nc(N(C)S(C)(=O)=O)nc(-c2ccc(F)cc2)c1/C=C/C(O)CC(O)CC(=O)O` (stereo not given), the max response in test [1] was 12% (inactive). Moreover, the Potency entry in test [2] and in test [3] was “inactive” each time.
Turning to `C=Cc1c(C)c2cc3nc(cc4[nH]c(cc5nc(cc1[nH]2)C(C)=C5CCC(=O)OC)c(CCC(=O)O)c4C)[C@@]1(C)C3=CC=C(C(=O)OC)[C@H]1C(=O)OC`, the remaining parasite growth % (stronger effect = lower value) in test [4] was -0.398% [at 9.63 µM]. Besides, the activity, percent of control in test [5] was found to be 0.912% [at 9.63 µM]. Moreover, in test [6], the remaining proliferation (% of control), lower = more inhibition is 0.279% [at 9.63 µM]. For the same compound, the Potency result in test [2] and in test [3] was “inactive” each time.
For the compound `CNCC(=O)N[C@@H](CCCN=C(N)N)C(=O)N[C@H](C(=O)N[C@@H](Cc1ccc(O)cc1)C(=O)N[C@H](C(=O)N[C@@H](Cc1cnc[nH]1)C(=O)N1CCC[C@H]1C(=O)N[C@@H](C)C(=O)O)C(C)C)C(C)C`, the max response in test [1] is 5.17% (inactive). Besides, the Potency entry in test [2] and in test [3] was “inactive” each time.
`NC[C@@H]1O[C@H](O[C@H]2[C@@H](O)[C@H](O[C@@H]3[C@@H](O)[C@H](N)C[C@H](N)[C@H]3O[C@H]3O[C@H](CO)[C@@H](O)[C@H](O)[C@H]3N)O[C@@H]2CO)[C@H](N)[C@@H](O)[C@@H]1O`: the max response in test [1] was 20.3% (inactive). For the same compound, the Potency result in test [2] and in test [3] was “inactive” throughout.
As for `COC1=C(OC)C(=O)C(C/C=C(\C)CC/C=C(\C)CC/C=C(\C)CC/C=C(\C)CC/C=C(\C)CC/C=C(\C)CC/C=C(\C)CC/C=C(\C)CC/C=C(\C)CCC=C(C)C)=C(C)C1=O`, in test [1], the max response is 1.6% (inactive) and -2.73% (inactive). The Potency result in test [2] and in test [3] was “inactive” in each case.
`CCOC(=O)Cc1ccc(-c2ccccc2)cc1`: in test [1], the max response is -12.4% (inactive). Further, the Potency result in test [2] and in test [3] was “inactive” in each case.
Take `CCc1ncnc2cc(OC)c(OC)cc12`: in test [1], the max response is -4.33% (inactive). In addition, the Potency entry in test [2] and in test [3] was “inactive” throughout.
Regarding `CCOc1cc(-c2nccc3cc(OC)c(OC)cc23)cc(OCC)c1OCC`, in test [1], the max response is -3.95% (inactive). The Potency result in test [2] and in test [3] was “inactive” each time.
On to `CC(C)(CO)[C@@H](O)C(=O)NCCC(=O)NCCSSCCNC(=O)CCNC(=O)[C@H](O)C(C)(C)CO`, for which the max response in test [1] is 8.29% (inactive). Further, the Potency entry in test [2] and in test [3] was “inactive” each time.
As for `CC[C@H]1OC(=O)C[C@@H](O)[C@H](C)[C@@H](O[C@@H]2O[C@H](C)[C@@H](O[C@H]3C[C@@](C)(O)[C@@H](O)[C@H](C)O3)[C@H](N(C)C)[C@H]2O)[C@@H](CC=O)C[C@@H](C)C(=O)/C=C/C(C)=C/[C@@H]1CO[C@@H]1O[C@H](C)[C@@H](O)[C@@H](OC)[C@H]1OC`, the max response in test [1] was 19.1% (inactive) and -3.87% (inactive). The Potency result in test [2] and in test [3] was “inactive” throughout.
Turning to `CC(/C=C/C=C(\C)C(=O)O[C@@H]1O[C@H](CO[C@@H]2O[C@H](CO)[C@@H](O)[C@H](O)[C@H]2O)[C@@H](O)[C@H](O)[C@H]1O)=C\C=C\C=C(C)\C=C\C=C(/C)C(=O)O[C@@H]1O[C@H](CO[C@@H]2O[C@H](CO)[C@@H](O)[C@H](O)[C@H]2O)[C@@H](O)[C@H](O)[C@H]1O`, the max response in test [1] was 5.1% (inactive). Further, the Potency result in test [2] and in test [3] was “inactive” each time.
Regarding `CCN(CC)CCC(=O)N1c2ccccc2Sc2ccc(Cl)cc21`, the max response in test [1] was 2.51% (inactive). Moreover, the Potency entry in test [2] and in test [3] was “inactive” in each case.
Consider `COc1ccc(/C=N/NC(=O)c2ccncc2)c(C(=O)O)c1OC`, for which the max response in test [1] was 9% (inactive). Also, the Potency entry in test [2] and in test [3] was “inactive” each time.
Turning to `O=P(O)(O)CP(=O)(O)O`, the max response in test [1] is -3.27% (inactive). In addition, the Potency result in test [2] and in test [3] was “inactive” throughout.
Consider `O=C(O)c1ccc(OCCn2ccnc2)cc1`, for which the max response in test [1] is 0.359% (inactive). The Potency result in test [2] and in test [3] was “inactive” in each case.
As to `C[C@H]1[C@@H](OC(=O)CCC(=O)O)O[C@@H]2OC3(C)CC[C@H]4[C@H](C)CC[C@@H]1[C@@]24OO3`, the remaining parasite growth % (stronger effect = lower value) in test [4] was -0.578%. For the same compound, the activity, percent of control in test [5] was -0.204%. Besides, the remaining proliferation (% of control), lower = more inhibition in test [6] was -0.191%. Further, the Potency entry in test [2] and in test [3] was “inactive” throughout.
In the case of `Cc1cc(C(=O)NCCc2ccc(S(=O)(=O)NC(=O)NN3CCCCCC3)cc2)no1`, the max response in test [1] was 4.46% (inactive). Also, the Potency entry in test [2] and in test [3] was “inactive” in each case.
As for `CO/N=C(\C(=O)N[C@@H]1C(=O)N2C(C(=O)O)=C(CSc3nnnn3C)CS[C@H]12)c1csc(N)n1`, the max response in test [1] is 2.87% (inactive). In addition, the Potency entry in test [2] and in test [3] was “inactive” each time.
With `CC(C)(CO)[C@@H](O)C(=O)NCCCC(=O)O`, the max response in test [1] is -4.37% (inactive). The Potency entry in test [2] and in test [3] was “inactive” each time.
For `CC1CCC(NC(=O)N(CCCl)N=O)CC1` (stereo not given), in test [1], the max response is 3.88% (inactive). Also, the Potency entry in test [2] and in test [3] was “inactive” in each case.
In the case of `CC(C)N1CCN(c2ccc(OC[C@H]3CO[C@](Cn4cncn4)(c4ccc(Cl)cc4Cl)O3)cc2)CC1`, the max response in test [1] is 3.43% (inactive). Further, the Potency result in test [2] and in test [3] was “inactive” in each case.
